Results as given in PubChem BioAssay AID540356 (Broad Institute, 2011).
The whole screen tested about 2,500 compounds, of which about 360 (14%) were called active. Not all results are given here. A number with no mark means an inactive call.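 Rule for the calls: active = signal-lowering compounds whose fitted half-maximal concentration AC50 is no higher than ten times their top tested concentration; inconclusive = flat curve with 30 to 70% inhibition, or poor fit; inactive = flat within 30%, signal increase, or AC50 above limit.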

experiment: HRP/luminol detection interference without ALR, dose response, artefact control for ALR inhibitor project, biochemical, luminescence, no ALR or DTT, cherry-pick (AID 540356); details: HRP/H2O2 luminol luminescence counterscreen; series mostly up to 10 µM; activity change, negative = inhibition: at the top concentration;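 for activity change, negative = inhibition: 0% = median of neutral control wells and -100% = median of quercitin 100 µM wells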

Structure (SMILES) | activity change, negative = inhibition [%] | AC50
CC(C)Cc1nc2ccc(N)cc2[nH]1 | -7.18 | 
Nc1ccc2nc(NC(=O)C3CCCCC3)sc2c1 | -15.8 | 
O=C(CCc1ccccc1)N1CCN(c2ccc(F)cc2)CC1 | -3.68 | 
O=C(O)c1cc(O)ccc1NC(=O)c1cccc2ccccc12 | -8.12 | 
COc1cc(C(=S)N(C)C)ccc1O | -16.8 | 
COc1cc(C(=O)N/N=C/c2cccc(Oc3ccccc3)c2)ccc1O | -5.05 | 
CCCCCCCc1c(C#N)c(N)[nH]c(=S)c1C#N | -5.05 | 
Cc1ccc(CN2CCSc3ccc(C(=O)NCCCN4CCN(C)CC4)cc32)cc1 | -4.31 | 
O=C1CS/C(=N/N=C/c2ccco2)N1Cc1ccc(F)cc1 | -1.89 | 
COc1cc(CNc2ncc(-c3ccc(Cl)cc3)n2C)cc(OC)c1OC | -1.7 | 
Oc1ccc(O)c(-c2cnns2)c1 |  | 5.54 µM (active)
CCN(CC)CCCN(C(=O)c1cccc(C)c1)c1nc(-c2ccc(OC)cc2)cs1 | -3.71 | 
CCCn1c(CCC(=O)O)ccc1-c1cccs1 | -6.04 | 
CN(C)c1ccc(C(=O)Nc2nc3c(s2)CCCC3)cc1 | -0.229 | 
C/C(=N\Nc1ccc(C(=O)O)cc1)c1ccc(Br)cc1 | 0.548 | 
NNC(=O)c1ccc(O)cc1O | -15.9 | 
CC(C)c1ccc(S(=O)(=O)Nc2ccc(O)c(Sc3ncn[nH]3)c2)cc1 |  | 9.35 µM (active)
O=C(Nc1nnc(-c2cccnc2)o1)c1cccc([N+](=O)[O-])c1 | 2.15 | 
COc1ccc(N2CCN(CC(=O)Nc3ccc(C)c(C)c3)CC2)cc1 | -1.61 | 
Cc1cc(-c2n[nH]c(=S)n2/N=C/c2ccc(Cl)c([N+](=O)[O-])c2)n[nH]1 | -7.21 | 

Structure (SMILES) | activity change, negative = inhibition [%] | AC50
Oc1cc2c(cc1O)C(c1ccccc1)CNCC2 (stereo not given) |  | 4.68 µM (active)
CN(C)c1cccc(C(=O)NCc2ccccc2)c1 | 2.16 | 
Nc1ccc2sc(N)nc2c1 | 0.855 | 
CC(C)c1ccc(NC2CCCN(C(=O)c3cc(C(C)C)nc(N)n3)C2)cc1 (stereo not given) | -1.39 | 
Cc1ccc(-c2cnc(SCCNC(=O)c3ccco3)[nH]2)cc1 | -8.49 | 
O=C1NC(=O)/C(=C/c2cc3c(cc2Br)OCO3)S1 | -2.95 | 
COc1ccc(/C=N\NC(=O)CCN2CCN(c3ccccc3)CC2)cc1OC | 0.672 | 
CC(C)=NNc1nc(-c2ccc(N3C(=O)CCC3=O)cc2)cs1 |  | 6.32 µM (active)
CCCCCC(=O)N/N=C/c1cc(Br)c(O)c(OC)c1 | -8.81 | 
O=C(NCc1ccccn1)c1ccc2c(c1)N(Cc1ccccc1)CCS2 | 0.248 | 
O=C(Cc1ccccc1)NNc1c2ccccc2nc2ccccc12 | -6.89 | 
S=c1[nH]nc(-c2ccc(Cl)cc2)n1-c1ccc(Cl)cc1 | -8.06 | 
Cc1ccc2nc(C)cc(N/N=C/c3ccccc3O)c2c1 | -1.87 | 
Cc1ccc(CS(=O)Cc2ccc(C(=O)N3CCN(c4ccccc4)CC3)o2)cc1 (stereo not given) | 0.836 | 
NNC(=O)c1cc(-c2ccccc2)sc1N | -1.19 | 
Nc1ccc2nc[nH]c2c1 | -6.66 | 
Nc1ccc2nc(COc3ccccc3)[nH]c2c1 | -2.37 | 
COc1ccccc1NS(=O)(=O)c1cc([N+](=O)[O-])ccc1N/N=C/c1c[nH]c2ccccc12 | 3.54 | 
Cc1ccc(NC2CCCN(C(=O)c3cc4ncccn4n3)C2)cc1C (stereo not given) | -0.727 | 
Nc1ccc(N2CCN(C(=O)c3ccco3)CC2)cc1 | -15 | 

Structure (SMILES) | activity change, negative = inhibition [%] | AC50
CC(=O)Nc1ccc(N2C(=O)CSC2c2ccccc2[N+](=O)[O-])cc1 (stereo not given) | -1.06 | 
COc1ccccc1NC(=O)Nc1ncccc1C | -3.86 | 
C/C(Cl)=C\Cn1c(Nc2ccccc2)nc2c1c(=O)n(C)c(=O)n2C | -2.8 | 
COc1cc(/C=C2\SC(=Nc3ccccc3OC)NC2=O)ccc1O | -10.1 | 
Oc1ccc(/C=N/n2c(COc3ccccc3)n[nH]c2=S)cc1O | -17.1 | 
COc1cc(C(=O)n2nc(C)cc2C)ccc1O | -6.95 | 
O=c1ccc(-c2n[nH]c(=S)n2-c2ccc(F)c(Cl)c2)n[nH]1 | 2.95 | 
O=C(N/N=C/c1cccc(O)c1)N/N=C/c1cccc(O)c1 | -15 | 
COc1ccc(C2SCC(=O)N2c2ccc(F)cc2)cc1 (stereo not given) | 0.747 | 
CC(C)=NNc1nc(-c2ccccc2)cs1 | 16.3 | 
N#Cc1ccc(CSc2nnc(NC(=O)c3ccc(=O)[nH]c3)s2)cc1 | -1.28 | 
O=C(CN1C(=O)CCC1=O)NNc1ccc2ccccc2c1 |  | 0.0915 µM (active)
O=[N+]([O-])c1ccc(-c2cn(-c3ccccc3F)c(=S)[nH]2)cc1 | -1.24 | 
COc1ccc(C2NC(=O)CS2)cc1OC (stereo not given) | 7.69 | 
Cc1ccc(NC(=O)CN(c2ccc3c(c2)OCO3)S(=O)(=O)c2c(C)n[nH]c2C)cc1 | -1.61 | 
CNc1nnc(CSc2nc3ccccc3s2)s1 | -0.989 | 
CC(C)c1ccc(NC2CCCN(C(=O)c3cscn3)C2)cc1 (stereo not given) | -3.5 | 
COc1cccc(/C=N/NC(=O)CC2C(=O)NN=C2C)c1O (stereo not given) | -6.48 | 
C/C(=N\Nc1nc2ccccc2[nH]1)c1cccs1 | -8.06 | 
CCn1c(-c2ccccc2O)n[nH]c1=S | -2.43 | 
